# How the values were obtained:
# Assay in all cases: yeast three-hybrid, YBZ-1, SC-Leu-His + 0.5 mM 3-AT, 4 days
# Conditions in all cases: tags: N-Gal4 AD-HA kept; label: inside an RPR1-promoter hybrid RNA with tandem MS2 sites; ssRNA
# PUM1 PUF domain R6-VWY = biological target: T1, PUM1 PUF domain R6-VWY (Homo sapiens, UniProt Q14671 828-1176, N1043V;Y1044W;Q1047Y)
# T1 sequence: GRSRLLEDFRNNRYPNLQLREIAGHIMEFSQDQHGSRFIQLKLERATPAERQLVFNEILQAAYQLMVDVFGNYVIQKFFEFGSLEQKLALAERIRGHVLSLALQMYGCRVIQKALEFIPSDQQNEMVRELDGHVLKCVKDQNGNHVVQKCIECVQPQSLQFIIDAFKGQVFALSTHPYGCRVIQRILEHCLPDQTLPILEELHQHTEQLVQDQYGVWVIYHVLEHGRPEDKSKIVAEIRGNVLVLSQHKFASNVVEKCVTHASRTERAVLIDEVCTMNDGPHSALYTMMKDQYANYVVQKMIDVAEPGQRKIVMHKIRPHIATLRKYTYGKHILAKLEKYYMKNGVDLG
# Summary of the method: (§1)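 The interaction score is the logarithmic change in variant frequency from input to selection. It uses log2, with a pseudocount of 1 for absent variants, and frequencies came from PCR-amplified, Illumina-sequenced repeat regions. The libraries were Pumilio-1 PUF domains randomized at the three base-contacting residues per repeat, co-expressed with matching RNA elements in strain YBZ-1 (LexA–MS2 coat fusion, HIS3 reporter). Plating lasted four days on SC-Leu (input) or SC-Leu-His + 0.5 mM 3-AT (selection).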
# PUM1 PUF domain R4-VPA = PUM1 PUF domain R4-VPA (Homo sapiens, UniProt Q14671 828-1176, N971V;H972P;Q975A)
# Summary of the method: as §1
# PUM1 PUF domain R4-DHL = PUM1 PUF domain R4-DHL (Homo sapiens, UniProt Q14671 828-1176, N971D;Q975L)
# Summary of the method: as §1
# PUM1 PUF domain R5-LYC = PUM1 PUF domain R5-LYC (Homo sapiens, UniProt Q14671 828-1176, C1007L;R1008Y;Q1011C)
# Summary of the method: as §1
# PUM1 PUF domain R1-KCV = PUM1 PUF domain R1-KCV (Homo sapiens, UniProt Q14671 828-1176, S863K;R864C;Q867V)
# Summary of the method: as §1
# PUM1 PUF domain R5-GVE = PUM1 PUF domain R5-GVE (Homo sapiens, UniProt Q14671 828-1176, C1007G;R1008V;Q1011E)
# Summary of the method: as §1
# PUM1 PUF domain R5-KHW = PUM1 PUF domain R5-KHW (Homo sapiens, UniProt Q14671 828-1176, C1007K;R1008H;Q1011W)
# Summary of the method: as §1
# PUM1 PUF domain R4-NNH = PUM1 PUF domain R4-NNH (Homo sapiens, UniProt Q14671 828-1176, H972N;Q975H)
# Summary of the method: as §1
# PUM1 PUF domain R4-PYL = PUM1 PUF domain R4-PYL (Homo sapiens, UniProt Q14671 828-1176, N971P;H972Y;Q975L)
# Summary of the method: as §1
# PUM1 PUF domain R4-CMS = PUM1 PUF domain R4-CMS (Homo sapiens, UniProt Q14671 828-1176, N971C;H972M;Q975S)
# Summary of the method: as §1
sequence,measurement,setting,value
GGCUAGAACUAGUGGAUCCCCCGGCGCCCGGCGGCUCGAGCCCGGGUAAGUGAAAAUAGUCUGCAUGCCGCCGGGCGCCAUGCCUGCAGGUCGACUCUAGAAAACAUG,binding signal,PUM1 PUF domain R6-VWY,3.66 log2 enrichment (interaction score)
GGCUAGAACUAGUGGAUCCCCCGGCGCCCGGCGGCUCGAGCCCGGGUAAGUGUAAAUAGUCUGCAUGCCGCCGGGCGCCAUGCCUGCAGGUCGACUCUAGAAAACAUG,binding signal,PUM1 PUF domain R4-VPA,1.54 log2 enrichment (interaction score)
same,binding signal,PUM1 PUF domain R4-DHL,2.49 log2 enrichment (interaction score)
same,binding signal,PUM1 PUF domain R5-LYC,3.33 log2 enrichment (interaction score)
GGCUAGAACUAGUGGAUCCCCCGGCGCCCGGCGGCUCGAGCCCGGGUAAGUGUAAAUUGUCUGCAUGCCGCCGGGCGCCAUGCCUGCAGGUCGACUCUAGAAAACAUG,binding signal,PUM1 PUF domain R1-KCV,3.99 log2 enrichment (interaction score)
GGCUAGAACUAGUGGAUCCCCCGGCGCCCGGCGGCUCGAGCCCGGGUAAGUGUGAAUAGUCUGCAUGCCGCCGGGCGCCAUGCCUGCAGGUCGACUCUAGAAAACAUG,binding signal,PUM1 PUF domain R5-GVE,3.01 log2 enrichment (interaction score)
GGCUAGAACUAGUGGAUCCCCCGGCGCCCGGCGGCUCGAGCCCGGGUAAGUGUUAAUAGUCUGCAUGCCGCCGGGCGCCAUGCCUGCAGGUCGACUCUAGAAAACAUG,binding signal,PUM1 PUF domain R5-KHW,3.92 log2 enrichment (interaction score)
same,binding signal,PUM1 PUF domain R5-LYC,2.27 log2 enrichment (interaction score)
GGCUAGAACUAGUGGAUCCCCCGGCGCCCGGCGGCUCGAGCCCGGGUAAGUGUAUAUAGUCUGCAUGCCGCCGGGCGCCAUGCCUGCAGGUCGACUCUAGAAAACAUG,binding signal,PUM1 PUF domain R4-VPA,3.26 log2 enrichment (interaction score)
same,binding signal,PUM1 PUF domain R4-DHL,3.13 log2 enrichment (interaction score)
same,binding signal,PUM1 PUF domain R4-NNH,2.5 log2 enrichment (interaction score)
same,binding signal,PUM1 PUF domain R4-PYL,3.32 log2 enrichment (interaction score)
same,binding signal,PUM1 PUF domain R4-CMS,3.01 log2 enrichment (interaction score)
GGCUAGAACUAGUGGAUCCCCCGGCGCCCGGCGGCUCGAGCCCGGGUAAGUGUCAAUAGUCUGCAUGCCGCCGGGCGCCAUGCCUGCAGGUCGACUCUAGAAAACAUG,binding signal,PUM1 PUF domain R5-KHW,2.97 log2 enrichment (interaction score)
GGCUAGAACUAGUGGAUCCCCCGGCGCCCGGCGGCUCGAGCCCGGGUAAGUGUACAUAGUCUGCAUGCCGCCGGGCGCCAUGCCUGCAGGUCGACUCUAGAAAACAUG,binding signal,PUM1 PUF domain R4-VPA,1.62 log2 enrichment (interaction score)
same,binding signal,PUM1 PUF domain R4-CMS,2.83 log2 enrichment (interaction score)

# — paper PMC8384837, “Expanding the binding specificity for RNA recognition by a PUF domain”
